This is an account of results in PubChem BioAssay (NCI).

About 83,000 compounds went through this panel and 20% of them were active in at least one assay; those are over-represented in the sample as a whole.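 Each cell line was grown in a 96-well plate and treated with one concentration of compound for 48 hours. Values below 10 were considered active.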 A number with no mark means an inactive call. Calls of active or inactive are those of the source.

What all share (assay): NCI-60 one-dose screen, 48 h (100 = growth as untreated, 0 = no growth, -100 = all killed)
The test system of one assay is BT-549 breast. The conditions noted are these: 10 µM unless noted.
The subject of the next assay is MDA-MB-435 melanoma. Conditions: 10 µM unless noted.
The subject of a further assay is SW-620 colon. The conditions noted are these: 10 µM unless noted.
For the next assay, the system named is MCF7 breast. Conditions: 10 µM.
The subject of the next assay is HCT-116 colon. Conditions: 10 µM unless noted.
The next assay concerns HCC-2998 colon. The conditions noted are these: 10 µM unless noted.
In a further assay the test system is KM12 colon. The conditions noted are these: 10 µM unless noted.

With `O=C(Nc1ccc(F)c(Cl)c1)Nc1ccc(Cl)c(Cl)c1`, the growth in the assay with BT-549 breast is 64%; with MDA-MB-435 melanoma it was -7.47% (active); with SW-620 colon, 35%; with MCF7 breast it was 55.1%; in the assay on HCT-116 colon it was 50.6%; in the assay with HCC-2998 colon, 94.6%. Moreover, the growth in the assay on KM12 colon is 51.6%.
Regarding `COc1ccc(C2=C(c3cccc(OC)c3)C(=O)c3ccc(C)nc3C2=O)cc1`, the growth in the assay on BT-549 breast is 57.5%; in the assay with MDA-MB-435 melanoma, 32.2%; with SW-620 colon, 23.6%; in the assay on MCF7 breast, 23.7%; in the assay with HCT-116 colon, 11.2%; in the assay with HCC-2998 colon it was 84.6%. Further, the growth in the assay on KM12 colon was 28.6%.
`COC(=O)c1c2c(c(C)[n+]([O-])c1C)C(=O)C(NCc1ccc(F)c(F)c1)=CC2=O`: the growth with BT-549 breast is 66.4%; with MDA-MB-435 melanoma, -88.4% (active); in the assay with SW-620 colon, 3.6% (active); in the assay on MCF7 breast, -43.3% (active); in the assay on HCT-116 colon, 1.74% (active); in the assay on HCC-2998 colon, 9.25% (active). The growth with KM12 colon was 10.4%.
As to `COc1cc2nc(-c3cccc4cccnc34)nc(NC3CCN(Cc4ccccc4)CC3)c2cc1OC`, the growth is -65% (active) in the assay with BT-549 breast; -93.3% (active) with MDA-MB-435 melanoma; -74.8% (active) in the assay on SW-620 colon; -77.2% (active) with MCF7 breast; -63.7% (active) in the assay with HCT-116 colon; -91% (active) in the assay on HCC-2998 colon. Besides, in the assay on KM12 colon, the growth is -76% (active).
Take `COc1cc(/C=C2\CCC/C(=C\c3cc(CN4CCCCC4)c(O)c(OC)c3)C2=O)cc(CN2CCCCC2)c1O`: the growth in the assay with BT-549 breast was 103%; with MDA-MB-435 melanoma, 76.8%; in the assay with SW-620 colon, 71.4%; in the assay with MCF7 breast, 52.5%; in the assay with HCT-116 colon, 60.1%; in the assay with HCC-2998 colon it was 103%. Also, in the assay on KM12 colon, the growth is 73.7%.
On to `CCN1C(=O)N(CC)C2C1NC(=S)N2/N=C/C=C/c1ccccc1OC` (centres undefined), for which the growth was -5.67% (active) in the assay on BT-549 breast; -20.9% (active) in the assay on MDA-MB-435 melanoma; 23.6% in the assay with SW-620 colon; 17.8% in the assay with MCF7 breast; 2.3% (active) in the assay on HCT-116 colon; 12.4% in the assay on HCC-2998 colon. Moreover, in the assay on KM12 colon, the growth is 15.6%.
Turning to `COC(=O)[C@H](NC(=O)C1(C)CCC[C@]2(C)[C@H]3C[C@H]4C(C(C)C)=C[C@]3(CC[C@@H]12)[C@@H]1C(=O)CCC(=O)[C@@H]14)C(C)C` (some centres undefined), the growth with BT-549 breast is 106%; in the assay with MDA-MB-435 melanoma it was 104%; with SW-620 colon, 106%; with MCF7 breast, 98.2%; with HCT-116 colon, 106%; in the assay with HCC-2998 colon, 104%. The growth in the assay on KM12 colon is 105%.
`COC(=O)/C(CCC=C(C)C)=C1\[C@@H](OC(C)=O)C[C@@]2(C)[C@H]1C[C@@H](O)[C@H]1[C@@]3(C)CC[C@H](NC(=O)c4cnccn4)[C@@H](C)[C@@H]3CC[C@@]12C`: the growth with BT-549 breast was 100%; with MDA-MB-435 melanoma, 103%; in the assay on SW-620 colon it was 104%; in the assay on MCF7 breast, 96%; with HCT-116 colon, 93.1%; with HCC-2998 colon, 104%. In addition, in the assay on KM12 colon, the growth is 102%.
With `O=Nc1c(O)ccc2ccccc12.O=Nc1c(O)ccc2ccccc12.O=Nc1c([O-])ccc2ccccc12.[Fe+3]`, the growth with BT-549 breast is 103%; with MDA-MB-435 melanoma, 109%; with SW-620 colon it was 97.3%; in the assay with MCF7 breast, 89.2%; in the assay with HCT-116 colon, 97.1%; in the assay on HCC-2998 colon it was 113%. Moreover, the growth in the assay with KM12 colon is 116%.
On to `COC(=O)c1c2c(c(C)[n+]([O-])c1C)C(=O)C(NCc1ccc(Br)cc1)=CC2=O`, for which the growth in the assay on BT-549 breast is 62.3%; with MDA-MB-435 melanoma it was -77.4% (active); in the assay on SW-620 colon, 5.24% (active); with MCF7 breast, -20.1% (active); with HCT-116 colon, 1.37% (active); in the assay with HCC-2998 colon it was 14.4%. Also, in the assay with KM12 colon, the growth is 15.2%.
For the compound `CN(C)CCNc1cc(-c2ccccc2)nc2ccccc12`, the growth in the assay on BT-549 breast is -77.8% (active); with MDA-MB-435 melanoma it was -55.1% (active); in the assay with SW-620 colon, -79.8% (active); in the assay on MCF7 breast it was -24.6% (active); in the assay with HCT-116 colon, -71.4% (active); with HCC-2998 colon, -81.4% (active). Besides, in the assay with KM12 colon, the growth is -23.8% (active).
With `Cn1c(/C=C(\C#N)c2cccc(C(F)(F)F)c2)nc2c(N3CCOCC3)nc(Cl)nc21`, the growth was -13.1% (active) in the assay on BT-549 breast; -91.5% (active) in the assay with MDA-MB-435 melanoma; -68.8% (active) with SW-620 colon; -54.1% (active) with MCF7 breast; -85.5% (active) in the assay with HCT-116 colon; 14% in the assay on HCC-2998 colon. Besides, the growth in the assay on KM12 colon was 19.1%.
Turning to `CCOC(=O)C(CC(=O)O)=C(C(=O)OCC)C(=O)OCC`, the growth with BT-549 breast was 122%; in the assay with MDA-MB-435 melanoma, 103%; in the assay on SW-620 colon, 105%; with MCF7 breast, 92%; with HCT-116 colon, 99.8%; in the assay on HCC-2998 colon, 104%. Moreover, the growth in the assay on KM12 colon is 103%.
Regarding `CC[C@H](C)[C@@H](C(=O)OC)n1cc(CNC(=O)[C@@H](Cc2ccccc2)NC(=O)OCc2ccccc2)nn1`, the growth with BT-549 breast is 106%; with MDA-MB-435 melanoma, 99.9%; with SW-620 colon, 102%; in the assay on MCF7 breast, 97%; with HCT-116 colon it was 102%; in the assay with HCC-2998 colon it was 104%. Also, the growth in the assay on KM12 colon was 103%.
As for `COc1ccc(/C=C/C(=O)c2c(C)nc3ccccc3c2/C=C/c2ccccc2)c(OC)c1`, the growth with BT-549 breast was 89.2%; in the assay on MDA-MB-435 melanoma, 88.9%; with SW-620 colon it was 80.5%; in the assay on MCF7 breast it was 62.6%; in the assay on HCT-116 colon, 51.5%; with HCC-2998 colon, 92.1%. In the assay with KM12 colon, the growth was 87.4%.
`NCCOc1ncccc1/C=C1\c2ccccc2-c2ccc(F)cc21`: the growth in the assay on BT-549 breast is 82.4%; with MDA-MB-435 melanoma it was 60.7%; in the assay with SW-620 colon it was 14.7%; in the assay with MCF7 breast, 14.9%; in the assay on HCT-116 colon it was 15%; in the assay with HCC-2998 colon, 18.3%. Further, the growth with KM12 colon was 8.88% (active).
On to `O=Cc1cc2ccccc2nc1Nc1nccs1`, for which the growth in the assay with BT-549 breast is 88.9%; in the assay with MDA-MB-435 melanoma it was 81.4%; in the assay on SW-620 colon, 27.5%; in the assay on MCF7 breast, 13.2%; in the assay with HCT-116 colon it was 54.3%; in the assay with HCC-2998 colon it was 87.6%. Also, the growth in the assay on KM12 colon is 56.2%.
